Source: PubChem (several laboratories)
Only some compounds are listed: those with a hit (about 1.6% of all), similar ones and a draw of the others.
Efflux pump mplx – inhibitors of Candida antifungal efflux pumps expressed in yeast. S. cerevisiae Candida pump triplex, Nile Red efflux. inhibition, % at 10 µM. 330,000 tested, 0.44% active;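 active means plate passing quality check with inhibition over a set limit, or well fluorescence over plate mean plus 4 SD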;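 further: Nile Red retained in pooled yeast measured as flow cytometry median fluorescence; higher means more Nile Red kept so more efflux inhibition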
Yeast superoxide – lowers age-related superoxide in aged yeast cells; 330,000 tested, 0.18% active; superoxide response (% of plate mean), % at 10 µM; S. cerevisiae aged cells, superoxide DHE fluorescence; hits give low values;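 active means superoxide response under a set limit, about three screen SD below normal, cut at about 65% in these data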;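 further: yeast aged for seven days with compound at 30 °C before DHE staining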
ATG4B inh – blocks human ATG4B protease cleavage of LC3 substrate | Q9Y4P1 | ATG4B cleavage of LC3-PLA2, NBD-HPC fluorescence, 1 h | inhibition, % at 8.33 µM | 340,000 tested, 0.51% active; in the data active means inhibition above about 40%
GRK2 aptamer HTS – inhibitors of human GRK2 displacing RNA aptamer | bead flow cytometry, FAM-aptamer displacement from GRK2 | 330,000 tested, 0.59% active | P25098 | inhibition of aptamer binding, % at 10 µM | AID 488847;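 active means inhibition of aptamer binding above 40%, roughly 3 SD of noise, on plates passing a quality check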;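 further: median bead fluorescence of bound FAM aptamer so fluorescent compounds give negative values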
Target sequence (P25098 whole entry, looked up): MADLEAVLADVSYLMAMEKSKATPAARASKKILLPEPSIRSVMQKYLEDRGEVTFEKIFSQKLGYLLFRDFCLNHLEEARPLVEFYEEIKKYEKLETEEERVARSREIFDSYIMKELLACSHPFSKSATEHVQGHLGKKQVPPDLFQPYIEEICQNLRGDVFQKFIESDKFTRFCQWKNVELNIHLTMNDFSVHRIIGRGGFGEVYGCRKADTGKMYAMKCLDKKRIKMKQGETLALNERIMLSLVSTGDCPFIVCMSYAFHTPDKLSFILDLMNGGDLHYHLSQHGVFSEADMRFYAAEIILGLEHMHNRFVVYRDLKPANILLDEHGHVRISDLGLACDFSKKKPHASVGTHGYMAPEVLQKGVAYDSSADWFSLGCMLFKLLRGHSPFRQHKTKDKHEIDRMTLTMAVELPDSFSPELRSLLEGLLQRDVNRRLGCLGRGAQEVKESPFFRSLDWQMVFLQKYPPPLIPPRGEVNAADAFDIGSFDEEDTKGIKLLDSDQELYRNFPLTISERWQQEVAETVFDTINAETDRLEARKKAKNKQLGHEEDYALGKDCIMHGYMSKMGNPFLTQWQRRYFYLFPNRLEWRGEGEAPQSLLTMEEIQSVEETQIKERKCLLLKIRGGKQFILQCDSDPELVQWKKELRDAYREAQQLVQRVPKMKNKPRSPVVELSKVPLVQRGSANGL
GRK2 inh confirm – human GRK2 inhibition confirmation, cherry pick 1; bead-bound GRK2, FAM-aptamer displacement, flow cytometry; 2,000 tested, 4% active; shares compounds with GRK2 aptamer HTS; aptamer displacement, % at 10 µM;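 active means aptamer displacement above 40%, near three times the noise of non-fluorescent compounds, on plates passing quality checks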;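 further: negative values mostly reflect intrinsic compound fluorescence rather than true enhancement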
Aptamer quench – counter-screen for GRK2 aptamer inhibitors: fluorescent aptamer quenchers | AID 504521 | shares compounds with GRK2 aptamer HTS | fluorescence change (kMESF span), kMESF (no concentration beside the values) | Fluorescent RNA aptamer beads, quenching, flow cytometry; hits give high values | 110 tested, under 10 active;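 active means compounds whose bead fluorescence drops by more than 37 kMESF across the dose range, marking them as dye quenchers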
Aptamer quench SP – quenches fluorescent RNA aptamer, GRK2 hit artifact; shares compounds with GRK2 aptamer HTS; Carboxyfluorescein RNA aptamer on beads, flow cytometry quenching; hits give low values; fluorescence response (% of DMSO), % at 10 µM; 2,000 tested, under 10 active; AID 504580;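 active means compounds that quench the bead-bound fluorescent RNA probe, cutting fluorescence to under half of the solvent control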;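 further: counterscreen run without GRK2 so only probe quenching by compound is measured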
GRK2 CP2 – human GRK2 inhibition confirmation, cherry pick 2. shares compounds with GRK2 aptamer HTS. bead-bound GRK2, FAM-aptamer displacement, flow cytometry. inhibition of aptamer binding, % at 10 µM. 360 tested, under 10 active. AID 504782;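 active means inhibition of aptamer binding above 40%, about triple the noise seen with nonglowing compounds, on plates passing quality control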;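 further: negative values mostly come from compounds that fluoresce themselves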
FAM quench CP2 – quenches fluorescent RNA aptamer, GRK2 hit artifact; fluorescence response vs DMSO, % at 10 µM; 360 tested, under 10 active; carboxyfluorescein RNA aptamer beads, flow cytometry quenching; hits give low values; shares compounds with GRK2 aptamer HTS;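 active means response vs DMSO under 50%, meaning signal dropped by over half, treated as fluorescence quencher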;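 further: labelled aptamer on streptavidin beads without GRK2 as a quench counter-screen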
Of the large screens only hits and unclear results are named; the others gave an inactive call (follow-up assays come after a bar, where shown).

CCn1nc(NC(=O)C(C)(C)C)c2cc3cccc(C)c3nc21	GRK2 aptamer HTS 50 | GRK2 inh confirm inactive | Aptamer quench SP inactive
COc1ccc(NC(=O)CCN(c2ccc(OC)cc2)S(=O)(=O)c2ccc(C)c(C)c2)cc1	none (no result: Efflux pump mplx, Yeast superoxide, GRK2 aptamer HTS)
C(=N/n1c2ccccc2c2ccccc21)/c1ccco1	GRK2 aptamer HTS 96 | GRK2 inh confirm inactive | Aptamer quench SP inactive
O=C(CCS(=O)(=O)c1ccccc1)Nc1ccccn1	GRK2 aptamer HTS 76.0 | GRK2 inh confirm inactive | Aptamer quench SP inactive
COc1ccc(CN([C@H](CO)CC(C)C)S(=O)(=O)N(Cc2ccccc2)[C@H](CO)CC(C)C)cc1	none
O=C(COC(=O)C1(c2ccc(Cl)cc2)CCCC1)NCc1ccco1	none | GRK2 inh confirm inactive | Aptamer quench SP inactive
COc1cc(CO)cc(Br)c1OCC(=O)Nc1cccc2ccccc12	none
CC(NC(=O)CCC(=O)Nc1ccccc1O)c1ccccc1 (configuration not stated)	none
Cc1sc2ncn(CC(=O)NCc3ccco3)c(=O)c2c1-c1ccc(F)cc1	none
O=C(Nc1ccc(Nc2ccccc2)cc1)c1ccc(Cl)cc1Cl	none
COc1ccc(NC(=O)CCS(=O)(=O)c2cccc3nonc23)c(OC)c1	none | GRK2 CP2 inactive | FAM quench CP2 inactive
Cc1ccsc1C(=O)N1CCCC(CO)(Cc2ccccc2)C1 (configuration not stated)	GRK2 aptamer HTS 45 | GRK2 CP2 inactive | FAM quench CP2 inactive
OCCC1CN(Cc2cccc3c2OCO3)CCN1Cc1ccccc1 (configuration not stated)	none
Cn1c(/C=C/c2cccc([N+](=O)[O-])c2)c([N+](=O)[O-])c(=O)n(C)c1=O	none
Cc1cc(=O)[nH]c(SCC(=O)NCCC2=CCCCC2)n1	none
Cc1ccc(Cl)c2c1NC(=O)C2=O	none
COc1ccc(-c2csc(NC(=O)c3ccccc3F)n2)cc1	none (no result: GRK2 aptamer HTS)
CCO[C@H]1OC(C(=O)N2CCN(C)CC2)=C[C@@H](C2CC2)[C@@H]1CCCO	none
COc1ccc(S(=O)(=O)NCc2ccc3c(c2)OCO3)cc1C	GRK2 aptamer HTS 71 | GRK2 inh confirm inactive | Aptamer quench SP inactive
O=C(COC(=O)c1c(Cl)ccc(Cl)c1Cl)NC(=O)NCc1ccccc1	none
O=C1ON=C(c2cccc([N+](=O)[O-])c2)/C1=C/c1ccc(O)cc1	none
CCOc1ccccc1NC(=O)CCS(=O)(=O)c1ccc(OC)cc1	none | GRK2 CP2 inactive | FAM quench CP2 inactive
CCOC(=O)c1ccccc1NC(=O)Cc1sc(-c2cccnc2)nc1-c1ccc(C)cc1	none (no result: ATG4B inh)
CN(C)C(CNC(=O)C1CCCN(C(=O)c2ccc(Cl)cc2)C1)c1ccco1 (configuration not stated)	GRK2 aptamer HTS 68 | GRK2 inh confirm inactive | Aptamer quench SP inactive
S=C(N=Nc1ccccc1)NNc1ccccc1	GRK2 aptamer HTS 42 | GRK2 inh confirm inactive | Aptamer quench SP inactive
Cc1cc(N/C=C/C(=O)c2ccc(Br)cc2)no1	GRK2 aptamer HTS 77 | GRK2 inh confirm inactive | Aptamer quench SP inactive
Cc1ccc(NC2=C(Cl)C(=O)OC2OC(C)C)cc1 (configuration not stated)	GRK2 aptamer HTS 47 | GRK2 inh confirm inactive | Aptamer quench SP inactive
CCc1ccc(NC(=O)CCn2nc(C)c(S(=O)(=O)N3CCCCC3)c2C)cc1	none
COc1ccc(N(C)S(=O)(=O)c2cccc(C(=O)N3CCN(c4cccc(C)c4C)CC3)c2)cc1	none (no result: Efflux pump mplx, Yeast superoxide, GRK2 aptamer HTS)
CCn1nc(NC(=O)CC(C)C)c2cc3cccc(C)c3nc21	none
CNC(=O)NC(=O)COC(=O)c1n[nH]c2ccccc12	GRK2 aptamer HTS 45 | GRK2 inh confirm inactive | Aptamer quench SP inactive
CCN(CC(=O)Nc1ccc(NC(C)=O)cc1)C(=O)C1CC(=O)N(CCc2ccc(OC)c(OC)c2)C1 (configuration not stated)	GRK2 aptamer HTS 92 | GRK2 inh confirm inactive | Aptamer quench SP inactive
N/C(=N\OC(=O)C1CCCCC1)c1ccccn1	GRK2 aptamer HTS 83 | GRK2 inh confirm inactive | Aptamer quench SP inactive
COc1ccc(C(=O)NNC(=O)c2ccc(S(=O)(=O)N3CCOCC3)cc2)cc1	none
Cc1cccc(C(=O)Nc2scc(-c3ccc(Br)cc3)c2C(=O)O)c1	none
O=C(CSc1ccc(Br)cc1)Nc1ccccc1Oc1ccccc1	none
CCOC(=O)/C=C/C(=O)Nc1ccc(S(=O)(=O)Nc2nccs2)cc1	none
CCn1ncc(CN2CCC(Oc3cc(C(=O)NC4CC4)ccc3OC)CC2)c1C	none
O=c1c2ccccc2nc2n1CCc1c-2[nH]c2ccccc12	none | GRK2 inh confirm inactive | Aptamer quench SP inactive
CCc1ccc(CN(C)C(=O)C2CCC(=O)N(Cc3ccccn3)C2)cc1 (configuration not stated)	none
COc1cccc(NS(=O)(=O)c2c(C)n(C)c(=O)n(C)c2=O)c1	GRK2 aptamer HTS 84 | GRK2 inh confirm inactive | Aptamer quench SP inactive
Cc1nc(N2CCOCC2)c2c3c(sc2n1)CCC3	none
COC(=O)C1=C(C)NC(C)=C(C(=O)OC)C1C(=O)OCC(=O)c1ccc(F)cc1	none
O=C(COC(=O)/C=C/c1ccco1)Nc1cc(S(=O)(=O)N2CCOCC2)ccc1Cl	GRK2 aptamer HTS 59 | GRK2 inh confirm inactive | Aptamer quench SP inactive
O=C(NNC(=S)Nc1ccccc1C(F)(F)F)c1ccc(Br)o1	GRK2 aptamer HTS 42 | GRK2 inh confirm inactive | Aptamer quench SP inactive
COc1cc(OC)c(C(=O)OCC(=O)NCCC2=CCCCC2)cc1OC	none
N#CCCN(C(=O)COC(=O)c1cc(=O)[nH]c2ccccc12)c1ccccc1	GRK2 aptamer HTS 45 | GRK2 inh confirm inactive | Aptamer quench SP inactive
COc1ccc(OC)c(N2C(=O)[C@@H]3C(c4ccccc4Cl)=NO[C@@H]3C2=O)c1	GRK2 aptamer HTS 70 | GRK2 inh confirm 98 | Aptamer quench inactive | Aptamer quench SP inactive
COc1ccc(C2Nc3cccc4cccc(c34)N2)cc1Br	GRK2 aptamer HTS 68 | GRK2 inh confirm inactive | Aptamer quench SP inactive
